Data: the supplement of paper PMC4466236
Whole data set: some 33,000 sequences, median “E-score (dimensionless, -0.5 to 0.5)” near -0.058, cut for the highest 2% near 0.35. The entries come from a sample that favours the highest values as a whole.

tested on: MvaT; experiment: PBM 8-mer E-score (mean of HK and ME arrays) (E-score (dimensionless, -0.5 to 0.5)); higher = stronger relative binding preference
Description: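 Protein binding microarray: GST-tagged full-length MvaT (P. aeruginosa PAO1) bound to two universal double-stranded 60-mer arrays (ME and HK), each with a constant 25-mer primer and a variable 35-mer region covering all 8-mers. The 8-mer E-score (rank-based, range -0.5 to 0.5, >0.45 = specific binding) is the mean of the two arrays.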

| Sequence | PBM 8-mer E-score |
| --- | --- |
| ATGTTAAA | 0.329 |
| CTGTATAA | 0.264 |
| GATAACTA | 0.198 |
| GCAGTATA | 0.287 |
| AACGTAGT | 0.000134 |
| GTATTCTA | 0.112 |
| AATATACT | 0.421 |
| AGTTCAGG | 0.0672 |
| TAATATGA | 0.354 |
| AAATAGGA | -0.0215 |
| AGTCAGCA | -0.0242 |
| GAATTAGA | 0.106 |
| GCATATAC | 0.311 |
| GGTATATA | 0.355 |
| CTAACTTA | 0.379 |
| TCTTTAAA | 0.227 |
| GTGTTACA | 0.244 |
| ACGGTAAT | 0.18 |
| AAACCCTT | -0.0425 |
| TAATTCAA | 0.346 |
| GTCGATCA | -0.174 |
| GCTCGCAA | -0.107 |
| AACCGCTC | -0.22 |
| AATATAGC | 0.343 |
| CACGCATC | -0.154 |

| Sequence | PBM 8-mer E-score |
| --- | --- |
| ACACGTGT | -0.0859 |
| AAATATGG | 0.278 |
| AGAAATAA | 0.37 |
| CTGATTAA | 0.278 |
| GCTGCCCA | -0.142 |
| AAATACAT | 0.33 |
| CCGCCGGC | -0.321 |
| AAATTATC | 0.318 |
| GTGTGGGA | 0.0582 |
| CACTACGA | -0.0417 |
| AATAACCC | 0.226 |
| GAATAAGA | 0.201 |
| CAATTATG | 0.329 |
| ATTTTAAG | 0.225 |
| CTACGATC | 0.0594 |
| ATAATAAC | 0.422 |
| GAGGCACC | -0.229 |
| GGCGGTTA | -0.177 |
| CAAGTAGA | 0.141 |
| ACACTAAT | 0.345 |
| CTTAATGA | 0.0908 |
| ATTATTGA | 0.354 |
| AGTACAGG | 0.0418 |
| CATATAAG | 0.35 |
| AAAATTAC | 0.149 |

| Sequence | PBM 8-mer E-score |
| --- | --- |
| AGAGATAA | 0.144 |
| CGTATAAG | 0.147 |
| GCAATAAA | 0.214 |
| ACTTAAAT | 0.331 |
| CGTGAGAA | 0.0476 |
| CTTTATAA | 0.344 |
| ACTTAATG | 0.287 |
| ACCTCTAC | -0.178 |
| AATATGCA | 0.264 |
| AACCCAGT | -0.0508 |
| AGAATAAC | 0.232 |
| AAGTTCAA | 0.398 |
| CTAATATC | 0.299 |
| TAATACTA | 0.37 |
| CAAGAAAA | -0.021 |
| CAGGCTCG | -0.325 |
| ACTGGATA | 0.12 |
| GCTTATGA | -0.0922 |
| AGCAGGAA | -0.195 |
| AGGCCATG | -0.221 |
| ATTAATTG | 0.391 |
| GTATAGAA | 0.0668 |
| GACCAACC | -0.0441 |
| CCTAATAA | 0.266 |
| AATATAAG | 0.351 |

| Sequence | PBM 8-mer E-score |
| --- | --- |
| GGGAACTA | -0.0248 |
| ATATAACA | 0.423 |
| CTATAATA | 0.42 |
| AAAATAGA | 0.173 |
| TATTTTAA | 0.41 |
| ATATAGCG | 0.333 |
| GATATTAC | 0.293 |
| ATTTCTGC | 0.125 |
| AAAAATTA | 0.275 |
| AGCTAATC | -0.0533 |
| AAAATATC | 0.314 |
| AAAATACG | 0.184 |
| GGTTTAAA | 0.31 |
| AAAATTTG | 0.221 |
| TATATACA | 0.456 |
| GTATAAGA | 0.278 |
| ACTTTTTC | 0.0911 |
| AGGGGAGA | -0.145 |
| TCGTTAAA | 0.156 |
| AACTTATT | 0.398 |
| CCGTGCGA | -0.193 |
| AGCACAGG | -0.197 |
| CAATTACA | 0.288 |
| ACAAATAG | 0.268 |
| AACCGTTG | -0.0901 |

| Sequence | PBM 8-mer E-score |
| --- | --- |
| ATGCGCGG | -0.207 |
| AGAAATAC | 0.157 |
| ATAATTGA | 0.338 |
| AACAATTC | 0.27 |
| GTATATCA | 0.237 |
| AACGCGGA | -0.163 |
| CACCGGTG | -0.153 |
| AATTAATT | 0.469 |
| ATAAATTG | 0.369 |
| ACCCATTA | 0.241 |
| GGCAATAA | 0.228 |
| ATCACTCG | 0.0455 |
| ACTTATTA | 0.416 |
| AACTAGGA | 0.0115 |
| ATTATATC | 0.444 |
| AGAATTAT | 0.315 |
| TAATAGTA | 0.362 |
| CAATTAAA | 0.305 |
| AATTATTG | 0.351 |
| CTGATAAC | 0.136 |
| CTATAGAA | 0.103 |
| GTATTTTA | 0.37 |
| TAAACTAA | 0.34 |
| ATACAATA | 0.372 |
| AGGGCCCG | -0.227 |

| Sequence | PBM 8-mer E-score |
| --- | --- |
| CGGGAAAG | -0.177 |
| CTTTTGGC | -0.0767 |
| ATAAATCA | 0.295 |
| TATTACAA | 0.351 |
| ATTAAATC | 0.382 |
| CAATATCC | 0.127 |
| ACAAACCA | 0.185 |
| CCCACACC | 0.0355 |
| CCGCACGG | -0.212 |
| ACATTTTG | 0.0944 |
| AGTAATGA | 0.165 |
| ACAACTGA | 0.0852 |
| CGGCTGCC | -0.286 |
| AGGGATGC | -0.182 |
| CAACATTA | 0.293 |
| ATAATTCG | 0.228 |
| TAGGGTAA | 0.133 |
| ATTATAAC | 0.415 |
| CCTATACA | 0.116 |
| ATTAAAAA | 0.321 |
| AGTTACTG | 0.282 |
| AGTATTTG | 0.308 |
| GTAAATAC | 0.228 |
| CGCGTCCC | -0.132 |
| ACACGACG | -0.192 |

| Sequence | PBM 8-mer E-score |
| --- | --- |
| GAAAATAA | 0.349 |
| CATAGCGA | 0.0278 |
| AATTATCC | 0.296 |
| CCTTTATA | 0.193 |
| AAGATTGG | 0.154 |
| ACTAGGCT | -0.105 |
| GAAACAGA | -0.0327 |
| TAAGTATA | 0.282 |
| ACATTAAA | 0.359 |
| AAAATTGA | 0.224 |
| ACTGATAA | 0.209 |
| GTGACCCA | -0.143 |
| ACACGAGT | -0.0299 |
| AGTTATGC | 0.246 |
| AAATAACT | 0.375 |
| CGGTAGCC | -0.317 |
| AGAATTTC | 0.122 |
| ATTATCAA | 0.321 |
| CGGTTGCC | -0.279 |
| ATATAGTA | 0.399 |
| ACTTTATA | 0.39 |
| AACCTCCA | -0.115 |
| AGAATAGG | -0.0847 |
| GCGTGGAC | -0.192 |
| AAAATTTT | 0.354 |

| Sequence | PBM 8-mer E-score |
| --- | --- |
| CGTCCCCC | -0.209 |
| CCAATAAA | 0.302 |
| GAAGTTAA | 0.317 |
| ATAATCTG | 0.196 |
| GTATATAA | 0.401 |
| AAGAGGTC | -0.209 |
| CACTTAGC | -0.0629 |
| GCATTAAA | 0.256 |
| AAAATTTA | 0.311 |
| ACTATTAT | 0.425 |
| CTTACTTC | 0.208 |
| ATAAATAT | 0.44 |
| CGAATATA | 0.355 |
| ACAGTCTA | -0.0014 |
| GATTGAAA | 0.12 |
| CAGCAAAC | 0.014 |
| CTGTTACA | 0.111 |
| CTTATCGC | 0.049 |
| AGTCTAAC | 0.049 |
| CTGCCACC | -0.166 |
| AATTGCAA | 0.179 |
| GAATCATA | 0.151 |
| CTAATGAA | 0.132 |
| CATATTAC | 0.294 |
| GGAAGTTA | 0.227 |

| Sequence | PBM 8-mer E-score |
| --- | --- |
| GGCGTGTA | -0.134 |
| AAATTCCG | 0.108 |
| ACAATATA | 0.425 |
| GTTAAGTA | 0.203 |
| CCAAGTTC | 0.0376 |
| CAATATTG | 0.377 |
| TCAGCCCA | -0.133 |
| AGATTATG | 0.189 |
| CGTATATC | 0.143 |
| GGTATAAA | 0.339 |
| ACAAATTA | 0.35 |
| CGTATATA | 0.378 |
| TTATTGAA | 0.279 |
| CTATACTC | -0.0354 |
| CGTCCTCA | -0.231 |
| GGATTTAA | 0.283 |
| CCGGTGAA | -0.0479 |
| CGACAACA | 0.0714 |
| ATTATTGG | 0.293 |
